Results: a collection of fitness landscapes (doi:10.1016/j.celrep.2020.107928)
In all, about 81,000 sequences were measured (“one-hybrid fitness for binding parS DNA”: median about -0.17, highest 2% from about 0.51 on). Shown is part of a subset that was picked to be rich in the highest values.

B1: Caulobacter ParB omega fusion; a variant is named by its letters at X, in order, B8GW30 (parent)
chain: MESVVVGEPGMSEGRRGLGRGLSALLGEVDAAPAQAPGEQLGGSREAPIEILQRNPDQPRRTFREEDLEDLSNSIREKGVLQPILVRPSPDTAGEYQIVAGERAWRAAQRAGLKTVPIMVRELDDLAVLEIGIIENVQRADLNVLEEALSYKVLMEKFERTQENIAQTIGKSXSHVANXMRLLXLPDEVQSYLVSGELTAXHARAIAAAADPVALAKQIIEGGLSVRETEALARKAPNLSAGKSKGGRPPRVKDTDTQALESDLSSVLGLDVSIDHRGSTGTLTITYATLEQLDDLCNRLTRGI

Variants of: B1
Assay: one-hybrid fitness for binding parS DNA (scaled: cognate 1, non-cognate 0); higher = stronger binding
Details: with parS DNA site
In short: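 Fitness here means the log change in variant-to-wild-type read ratio between plasmids sequenced before and after selection. That scale was set so cognate equals 1 and non-cognate equals 0. The selection was a bacterial one-hybrid screen of Caulobacter ParB libraries, four specificity codons randomised, in E. coli USO carrying a HIS3 reporter with the site 19 bp from the promoter, grown 48 hours at 37°C on M9-minus-histidine with 0.1 mM IPTG and 5 mM 3-AT.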

| Variant | one-hybrid fitness for binding parS DNA |
| --- | --- |
| ALNW | ≤ 0.2 |
| ACFK | ≤ 0.2 |
| PSMV | ≤ 0.2 |
| RMIA | 0.537 |
| RTPA | 0.363 |
| RSIA | 0.474 |
| RTIA | 0.542 |
| RCIA | 0.551 |
| RMPA | 0.393 |
| RPIA | ≤ 0.2 |
| RLIA | 0.592 |
| RLPA | 0.376 |
| RWIA | 0.295 |
| VHRF | ≤ 0.2 |
| NYLC | ≤ 0.2 |
| ALEW | ≤ 0.2 |
| NIYW | ≤ 0.2 |
| RPQY | ≤ 0.2 |
| RCQY | 0.493 |
| RRYY | 0.28 |
| RRNY | 0.727 |
| RRDY | 0.289 |
| RRFY | 0.274 |
| RAYY | 0.501 |

| Variant | one-hybrid fitness for binding parS DNA |
| --- | --- |
| RARY | 0.552 |
| RCNY | 0.482 |
| RRRY | 0.812 |
| RADY | 0.389 |
| RMQY | 0.546 |
| AECV | ≤ 0.2 |
| GPSG | ≤ 0.2 |
| TNDG | ≤ 0.2 |
| LTTC | ≤ 0.2 |
| SCLR | ≤ 0.2 |
| VNDE | ≤ 0.2 |
| FAPS | ≤ 0.2 |
| LNVW | ≤ 0.2 |
| RNEL | ≤ 0.2 |
| RSGY | 0.482 |
| RLYY | 0.497 |
| RSRY | 0.55 |
| RTGY | 0.593 |
| RLRY | 0.645 |
| RSDY | 0.352 |
| RFDY | 0.443 |
| RFYY | 0.383 |
| RLDY | 0.451 |
| RFRY | 0.533 |

| Variant | one-hybrid fitness for binding parS DNA |
| --- | --- |
| RPGY | ≤ 0.2 |
| RSYY | 0.457 |
| RRGE | ≤ 0.2 |
| LRQS | ≤ 0.2 |
| LLPK | ≤ 0.2 |
| ALSN | ≤ 0.2 |
| RIAY | 0.484 |
| RMRY | 0.777 |
| RIYY | 0.475 |
| RTLY | 0.495 |
| RTRY | 0.828 |
| RPRY | ≤ 0.2 |
| RTYY | 0.49 |
| RMIY | 0.467 |
| RIRY | 0.617 |
| RCYY | 0.472 |
| RCRY | 0.695 |
| RMYY | 0.483 |
| EDER | ≤ 0.2 |
| KRAT | ≤ 0.2 |
| DYVS | ≤ 0.2 |
| MMHG | ≤ 0.2 |
| SFLE | ≤ 0.2 |
| PRQV | ≤ 0.2 |

| Variant | one-hybrid fitness for binding parS DNA |
| --- | --- |
| RTNY | 0.659 |
| RSNY | 0.496 |
| RTDY | 0.437 |
| DVRM | ≤ 0.2 |
| RARK | ≤ 0.2 |
| RAWC | 0.927 |
| RAHC | 0.983 |
| RARC | 0.921 |
| RARR | ≤ 0.2 |
| RACR | ≤ 0.2 |
| RAWQ | ≤ 0.2 |
| RACC | 0.962 |
| RAHY | 0.472 |
| RAWF | 0.245 |
| RACK | ≤ 0.2 |
| RAHQ | ≤ 0.2 |
| CWYT | ≤ 0.2 |
| HLQT | ≤ 0.2 |
| YDQM | ≤ 0.2 |
| VCTK | ≤ 0.2 |
| QSGL | ≤ 0.2 |
| IVAE | ≤ 0.2 |
| SVEV | ≤ 0.2 |
| VAFA | ≤ 0.2 |

| Variant | one-hybrid fitness for binding parS DNA |
| --- | --- |
| TVDW | ≤ 0.2 |
| EQMM | ≤ 0.2 |
| RALR | ≤ 0.2 |
| RAQH | 0.211 |
| RASC | 0.973 |
| RAQC | 0.987 |
| RAQP | ≤ 0.2 |
| RALM | 0.34 |
| RASD | ≤ 0.2 |
| RAYC | 0.99 |
| RAYK | ≤ 0.2 |
| RALC | 0.968 |
| RAYF | 0.264 |
| RASP | ≤ 0.2 |
| WCQR | ≤ 0.2 |
| CHEL | ≤ 0.2 |
| DWAG | ≤ 0.2 |
| PWPN | ≤ 0.2 |
| IYAV | ≤ 0.2 |
| YPAT | ≤ 0.2 |
| WGPT | ≤ 0.2 |
| KAKV | ≤ 0.2 |
| PNIE | ≤ 0.2 |
| TVLI | ≤ 0.2 |

| Variant | one-hybrid fitness for binding parS DNA |
| --- | --- |
| CNIV | ≤ 0.2 |
| KLAN | ≤ 0.2 |
| DLHL | ≤ 0.2 |
| LCNK | ≤ 0.2 |
| PFMG | ≤ 0.2 |
| SAPW | ≤ 0.2 |
| DGTW | ≤ 0.2 |
| RGMT | 0.457 |
| RRMQ | ≤ 0.2 |
| RRMF | ≤ 0.2 |
| RKMT | 0.824 |
| RRMT | 0.6 |
| RDMT | ≤ 0.2 |
| RTMT | 0.935 |
| RSMT | 0.813 |
| RKMY | 0.386 |
| RTMF | 0.245 |
| RKMF | ≤ 0.2 |
| RTMQ | 0.208 |
| AQDS | ≤ 0.2 |
| QQQY | ≤ 0.2 |
| PPNS | ≤ 0.2 |
| GHCG | ≤ 0.2 |
| VYPW | ≤ 0.2 |

| Variant | one-hybrid fitness for binding parS DNA |
| --- | --- |
| TWKG | ≤ 0.2 |
| RIMK | ≤ 0.2 |
| RLMQ | ≤ 0.2 |
| RPMT | ≤ 0.2 |
| REMT | ≤ 0.2 |
| RIMT | 0.878 |
| RIMF | 0.247 |
| DFMT | ≤ 0.2 |
| RCMT | 0.921 |
| RLMT | 0.955 |
| RFMF | 0.245 |
| RFMT | 0.754 |
| RLMK | ≤ 0.2 |
| FHRK | ≤ 0.2 |
| ACEY | ≤ 0.2 |
| KYCS | ≤ 0.2 |
| TTLF | ≤ 0.2 |
| SFCW | ≤ 0.2 |
| HHQT | ≤ 0.2 |
| SRMA | ≤ 0.2 |
| QDSQ | ≤ 0.2 |
| KLPC | ≤ 0.2 |
| IKAG | ≤ 0.2 |
| HGIV | ≤ 0.2 |

| Variant | one-hybrid fitness for binding parS DNA |
| --- | --- |
| RAMT | 0.878 |
| RMMK | ≤ 0.2 |
| RAMP | ≤ 0.2 |
| RHMR | ≤ 0.2 |
| RAMN | 0.41 |
| RHMT | 0.87 |
| RHML | ≤ 0.2 |
| RMMT | 0.874 |
| RMMF | 0.247 |
| MMTS | ≤ 0.2 |
| SEPR | ≤ 0.2 |
| ENLY | ≤ 0.2 |
| PAVK | ≤ 0.2 |
| IFRK | ≤ 0.2 |
| PDML | ≤ 0.2 |
| THSD | ≤ 0.2 |
| RTCD | ≤ 0.2 |
| RTDQ | ≤ 0.2 |
| RTCN | 0.451 |
| RTDC | 0.887 |
| RTCC | 0.959 |
| RTQC | 0.974 |
| RTWC | 0.985 |
| RTDK | ≤ 0.2 |

| Variant | one-hybrid fitness for binding parS DNA |
| --- | --- |
| RTQP | ≤ 0.2 |
| RTWM | 0.381 |
| RTWR | 0.207 |
| RTQN | 0.442 |
| QNHE | ≤ 0.2 |
| TINS | ≤ 0.2 |
| DDHK | ≤ 0.2 |
| RPGE | ≤ 0.2 |
| IIHE | ≤ 0.2 |
| QARI | ≤ 0.2 |
| RTGQ | ≤ 0.2 |
| RTGC | 0.955 |
| RTNC | 0.914 |
| NTRC | ≤ 0.2 |
| RTRR | ≤ 0.2 |
| RTNM | 0.301 |
| RTNP | ≤ 0.2 |
| RTHC | 0.978 |
| RTGK | ≤ 0.2 |
| RTHR | ≤ 0.2 |
| RTRC | 0.826 |
| RTHF | 0.277 |
| TEQT | ≤ 0.2 |
| PSDC | ≤ 0.2 |

| Variant | one-hybrid fitness for binding parS DNA |
| --- | --- |
| TTIK | ≤ 0.2 |
| QTTK | ≤ 0.2 |
| EMYT | ≤ 0.2 |
| YMPG | ≤ 0.2 |
| QGVI | ≤ 0.2 |
| THDM | ≤ 0.2 |
| QTRR | ≤ 0.2 |
| WHQG | ≤ 0.2 |
| HQDG | ≤ 0.2 |
| SMLR | ≤ 0.2 |
| LTRA | ≤ 0.2 |
| KPYW | ≤ 0.2 |
| DMSV | ≤ 0.2 |
| RTSC | 0.969 |
| RTLP | ≤ 0.2 |
| RTYN | 0.424 |
| RTSP | ≤ 0.2 |
| RTLH | 0.232 |
| RTSH | ≤ 0.2 |
| RTLC | 0.982 |
| RTYC | 0.982 |
| RTYH | 0.266 |
| CTCV | ≤ 0.2 |
| NAVT | ≤ 0.2 |

| Variant | one-hybrid fitness for binding parS DNA |
| --- | --- |
| MEVR | ≤ 0.2 |
| QGIP | ≤ 0.2 |
| IPHS | ≤ 0.2 |
| RSLN | 0.443 |
| RSLS | 1.01 |
| RCLH | 0.258 |
| RSLD | ≤ 0.2 |
| RPLS | ≤ 0.2 |
| RCLS | 1.04 |
| TPGP | ≤ 0.2 |
| ASSQ | ≤ 0.2 |
| LTSY | ≤ 0.2 |
| PADA | ≤ 0.2 |
| RMVD | ≤ 0.2 |
| RMVS | 1.04 |
| RMKN | 0.432 |
| RMVN | 0.422 |
| RMKH | 0.24 |
| RMKS | 0.832 |
| LRAY | ≤ 0.2 |
| TDIK | ≤ 0.2 |
| RAKF | 0.385 |
| WVHG | ≤ 0.2 |
| RCEL | ≤ 0.2 |

| Variant | one-hybrid fitness for binding parS DNA |
| --- | --- |
| THTA | ≤ 0.2 |
| PWVT | ≤ 0.2 |
| RVMP | ≤ 0.2 |
| RVMT | 0.885 |
| RVMC | 0.95 |
| RVMD | ≤ 0.2 |
| RVML | ≤ 0.2 |
| RVMH | ≤ 0.2 |
| RVMY | 0.455 |
| RVMN | 0.388 |
| RVMF | 0.243 |
| RVMG | 0.971 |
| RVMS | 0.997 |
| RVMM | 0.287 |
| KMVW | ≤ 0.2 |
| WMRR | ≤ 0.2 |
| ALEF | ≤ 0.2 |
| ADCS | ≤ 0.2 |
| VPDS | ≤ 0.2 |
| RAKA | 0.737 |
| RAVA | 0.542 |
| AAKA | ≤ 0.2 |
| VWKI | ≤ 0.2 |
| LDDF | ≤ 0.2 |

| Variant | one-hybrid fitness for binding parS DNA |
| --- | --- |
| RYKA | 0.793 |
| RYSA | 0.535 |
| RYLA | 0.608 |
| RYVA | 0.508 |
| NYSA | ≤ 0.2 |
| DYKA | ≤ 0.2 |
| NYLA | ≤ 0.2 |
| RYWA | 0.554 |
| EYSA | ≤ 0.2 |
| LTIQ | ≤ 0.2 |
| LMSQ | ≤ 0.2 |
| GCEC | ≤ 0.2 |
| QYSE | ≤ 0.2 |
| MSRC | ≤ 0.2 |
| SYQA | ≤ 0.2 |
| RYHA | 0.545 |
| RYRA | 0.727 |
| PYQA | ≤ 0.2 |
| NYRA | ≤ 0.2 |
| RYIA | 0.496 |
| RYQA | 0.562 |
| AYGA | ≤ 0.2 |
| SYGA | ≤ 0.2 |
| RYGA | 0.539 |
